Compound activity: PubChem BioAssay, National Center for Advancing Translational Sciences (NCATS)
DT40 TDP1 CPT – DT40-hTDP1 cell growth loss with CPT; chicken DT40 Tdp1-/-;hTDP1 cells + 20 nM CPT, ATP luminescence, 48 h; Potency, µM (doses to about 46.2 µM), inactives show at the top dose activity change, negative = growth inhibition, usual class: inhibitors; 420,000 tested, 12% active; AID 686979; further: nearly all actives have a fitted effect of over 55% in size
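Cell growth measured by CellTiter-Glo luminescence after a minimum 48 h, 37 C compound exposure with 20 nM CPT in Tdp1-knockout DT40 cells stably expressing hTDP1, seeded 400/well; qHTS titration format.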
DT40 TDP1 no CPT – qHTS for Inhibitors of human tyrosyl-DNA phosphodiesterase 1 (TDP1): qHTS in cells in absence of CPT; DT40 Tdp1-/- hTDP1 cells, no CPT, ATP luminescence, 48 h; Potency, µM (top dose mostly 46.2 µM), for inactives: at the highest dose activity change, negative = growth inhibition, most hits filed as inhibitors; 420,000 tested, 15% active; AID 686978, 2013; further: nearly all actives have a fitted effect of over 55% in size
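Seeded 400 DT40-hTDP1 cells/well (vehicle DMSO, no 20 nM CPT); pinned compounds; ≥48 hr at 37 °C; CellTiter-Glo luminescence as viability measure.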
ELG1 DNA repair – blocks ELG1-dependent DNA repair in HEK293T cells; HEK293T ELG1-luciferase reporter, luminescence, 16 h; DNA damage induced by 5-fluorouridine; Potency, µM (titrated, usually from 46.1 µM), for the others: top-dose activity change, negative = inhibition, hits mostly inhibitors; 330,000 tested, 2.3% active; AID 504467; further: nearly all actives have a fitted effect of over 55% in size
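In this reporter screen, reduction of luminescence relative to DMSO vehicle indicated activity. Compounds and 5-fluorouridine were added together to 2,000 cells per well, incubated for 16 hr at 37 °C, then developed with ONE-Glo.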
VP16 counter – Gal4-VP16 reporter inhibition counter-screen; Drosophila S2 Gal4-VP16 UAS-luciferase, luminescence, 20 h; Potency, µM (series often up to 53.6 µM), for inactives: top-dose activity, negative = inhibition, most hits filed as inhibitors; 310,000 tested, 3.5% active; AID 2546;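 further: Gal4-VP16 expression switched on by copper sulfate through the metallothionein promoter; nearly all actives have a fitted effect of over 50% in size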
RORgamma inh – inhibitors of mouse ROR gamma transcriptional activity. P51450. Drosophila S2 Gal4-RORgamma UAS-luciferase reporter, 20 h. Potency, µM (series often up to 53.6 µM), for inactives: at the highest dose activity change, negative = inhibition, most hits filed as inhibitors. 310,000 tested, 5.4% active. AID 2551; further: nearly all actives have a fitted effect of over 60% in size
Target sequence (P51450 whole entry, looked up, the tested form may be a part): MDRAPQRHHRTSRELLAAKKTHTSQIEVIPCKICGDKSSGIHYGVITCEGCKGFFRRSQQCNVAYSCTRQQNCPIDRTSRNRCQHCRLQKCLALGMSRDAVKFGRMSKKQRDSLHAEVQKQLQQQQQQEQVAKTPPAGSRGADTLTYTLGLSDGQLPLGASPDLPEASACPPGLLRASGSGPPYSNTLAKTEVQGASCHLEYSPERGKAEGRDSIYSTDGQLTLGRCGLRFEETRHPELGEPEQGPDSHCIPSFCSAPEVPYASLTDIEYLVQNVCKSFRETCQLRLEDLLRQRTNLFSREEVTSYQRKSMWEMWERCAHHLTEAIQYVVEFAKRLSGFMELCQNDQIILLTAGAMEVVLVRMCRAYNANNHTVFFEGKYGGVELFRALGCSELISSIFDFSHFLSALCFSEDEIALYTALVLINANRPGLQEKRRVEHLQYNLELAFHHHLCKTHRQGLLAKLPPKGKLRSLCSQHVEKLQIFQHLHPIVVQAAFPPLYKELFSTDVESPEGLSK
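Schneider cells (Drosophila), stable Gal4 DBD–ROR gamma + UAS-luc; 1 hr cmpd preincubation; Cu2+ induction 700 uM final; 20 hr ambient; luminescence.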
12-LOX inh – ALOX12 (human) lipoxygenase inhibition; purified 12hLO, xylenol orange hydroperoxide absorbance; P18054; Potency, µM (doses to about 108 µM), inactives show at the top dose activity change, negative = inhibition, hits mostly inhibitors; 580,000 tested, 1.1% active
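Purified human 12hLO (150 nM final) in 25 mM Hepes, 0.01% Triton X-100, pH 7.0 was preincubated 15 min at room temperature with compound. Then 40 uM arachidonic acid was added, 30 min. Hydroperoxide was read by Fe-XO absorbance ratio 573/405 nm.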
* hit, by the source's call; ? = inconclusive; / = not tested or not shown; [ ] = remark or other dose. Rows were chosen to be rich in hits. Some 15% of all compounds tested hit in one or more screens of this group. The call rests on the fitted dose curve; in most records, active means well fitted curve in the direction sought with a large enough effect; inconclusive means small, poorly fitted or top-dose-only effect, or another doubt; inactive means no such curve, though single readings can be large; an effect the other way counts as inactive or inconclusive. On the % scale 0 is the no-effect control and ±100 the full control effect; potency means the concentration at half of the fitted maximal effect.

SMILES | DT40 TDP1 CPT | DT40 TDP1 no CPT | ELG1 DNA repair | VP16 counter | RORgamma inh | 12-LOX inh
Cc1cc(SCC(=O)OC/C(O)=C(\C#N)c2nc3ccccc3[nH]2)c(C)cc1Br | ? | ? | 10.1% | 17.8µM* | 6.31µM* | -0.3%
CCOc1ccc(C(=O)N/N=C(\c2ccccc2)c2ccccn2)cc1 | 2.06µM* | 2.91µM* | ? | 0.0562µM* | 0.199µM* | -5.3%
CC(=O)C1=C(O)C=C2Oc3c(C(C)=O)c(O)c(C)c(O)c3C2(C)C1=O (configuration not stated) | -5.1%[9.04 µM] | 9.9%[9.04 µM] | / | 5.6% | 12.5% | ?
Cc1ccc(NC(=O)C(NC2CCCC2)c2ccccc2)cc1Cl (configuration not stated) | ? | 16.4µM* | -8.1% | 1.3% | -33.3% | -27.8%
O=C1CCC(C(=O)OCc2c(Cl)cccc2Cl)=NN1 | / | / | / | / | / | -2.3%
COc1cccc(OCCNC(=O)c2cccc(OC)c2)c1 | -4.2% | -10.1% | -10.2% | ? | 15.5% | 0.0%
COc1ccc(/C=C/CN2CCN(Cc3ccc(F)cc3)C(CCO)C2)cc1 (configuration not stated) | ? | 29.1µM* | -0.2% | -11.4% | -10.0% | -1.8%
Cc1cc(C)c(C(O)c2ncc(-c3cccc4ccccc34)[nH]2)c(C)c1 (configuration not stated) | ? | ? | / | / | / | -20.9%
Cc1ccc(-c2nnc(Nc3ccc(Cl)c(Cl)c3)c3ccccc23)cc1S(=O)(=O)NCCO | 18.4µM* | 18.4µM* | / | / | / | -28.8%
COc1ccc(-c2noc(-c3cc(-c4ccc(F)cc4)n[nH]3)n2)cc1 | 6.51µM* | ? | / | / | / | 3.3%
Cc1ccc2cc(C(=O)NC3CCS(=O)(=O)C3)c(C)nc2c1 (configuration not stated) | / | / | / | / | / | -0.6%
Cc1cccc(C(=O)N2CCn3nnc(CCC(=O)NC4CC4)c3C2)c1 | / | / | / | / | / | 12.4%
O=C(C(c1ccccc1)N1CCN(C2CCS(=O)(=O)C2)CC1)N1CCOCC1 (configuration not stated) | / | / | / | / | / | -14.9%
COCCCNC(=O)c1c(NC(=O)c2cccs2)sc2c1CCCC2 | -22.2% | ? | ? | 3.1% | 5.0% | -13.9%
O=[N+]([O-])c1ccc(C=NNc2ccc(S(=O)(=O)O)cc2)cc1 | -16.7% | -5.6% | / | / | / | ?
OC1(c2cccc(C(F)(F)F)c2)CCN(Cc2nnnn2CCc2ccccc2)CC1 | 23.1µM* | 20.6µM* | ? | 5.2% | 24.3% | 51.7%
COc1ccc(OC)c(CCNC(=O)C(C)n2nc(C)c3c(C)n(-c4ccc(C)cc4)nc3c2=O)c1 (configuration not stated) | ? | 18.4µM* | -12.8% | -11.2% | ? | 0.7%
Cc1nn(Cc2ccc(C(=O)Nc3ccc(C(=O)OC(C)C)cc3)o2)c(C)c1Cl | ? | ? | 18.4µM* | 7.0% | 1.58µM* | ?
CCOc1ccc(S(=O)(=O)NCCc2sc(-c3ccc(C)cc3)nc2C)cc1 | ? | 16.4µM* | / | / | / | 1.7%
COCCN(CCOC)C(=O)c1cc2sc3ccccc3c2s1 | ? | ? | ? | -5.5% | -7.4% | -14.8%
NC(=O)CSc1nc2ccc(NC(=O)COc3ccccc3)cc2s1 | ? | 23.1µM* | / | / | / | -13.2%
CCOC(=O)C1(Cc2cccc(OC)c2)CCN(Cc2cccc(OC)c2O)CC1 | 23.1µM* | 20.6µM* | ? | -8.6% | ? | ?
CCCC(=O)Nc1c(C(=O)OCC)[nH]c2ccccc12 | -21.0% | 1.84µM* | ? | -4.7% | ? | -6.1%
N#Cc1nc(-c2ccccc2F)oc1NCc1ccccc1Cl | / | / | / | / | / | -28.2%
CC(C)(C)C(=O)/C(=C\c1ccc([N+](=O)[O-])cc1)n1cncn1 | / | / | 11.6µM* | 4.47µM* | 2.24µM* | /
SMILES | DT40 TDP1 CPT | DT40 TDP1 no CPT | ELG1 DNA repair | VP16 counter | RORgamma inh | 12-LOX inh
CC(C)NC(=O)N1CCC2(CC1)CC(N(Cc1ccc(F)cc1)C1CC1)CCO2 (configuration not stated) | / | / | / | / | / | 15.6%
O=C(c1ccc(N2CCC(CO)C2)nc1)N1CCC(N2CCOCC2)CC1 (configuration not stated) | / | / | / | / | / | 44.5%
O=C1CN(C(=O)CN2C(=O)NC(c3ccccc3)(c3ccccc3)C2=O)c2ccccc2N1 | -27.6% | -16.5% | ? | / | / | 3.0%
CC(C)C[C@H](NC(=O)[C@H](CCc1ccccc1)NC(=O)CN1CCOCC1)C(=O)N[C@@H](Cc1ccccc1)C(=O)N[C@@H](CC(C)C)C(=O)[C@@]1(C)CO1 | 0.0067µM* | 0.0042µM* | / | / | / | -15.3%[57.4 µM]
COc1cc(C(=O)N/N=C(\C)Cn2nc([N+](=O)[O-])cc2C)ccc1O | -22.4% | -6.0% | 0.6% | -15.0% | ? | -12.5%
CCOc1ccc(CCNC(=O)C2CCCN(c3nnc(C)c4c(C)n(-c5ccccc5)nc34)C2)cc1 (configuration not stated) | 20.6µM* | ? | / | / | / | -9.9%
NC(=O)C1CCN(C2=C(NS(=O)(=O)c3ccc(Br)cc3)C(=O)c3ccccc3C2=O)CC1 | 23.1µM* | 18.4µM* | -19.4% | -13.5% | -26.7% | 26.5%
Cc1cc(-n2c(C)nc3ccccc3c2=O)ccc1NC(=O)c1cccc([N+](=O)[O-])c1C | 13µM* | 6.51µM* | / | / | / | -15.1%
COc1cc2nc(N3CCCN(C)CC3)nc(N(C)C)c2cc1OC | ? | 17.8µM* | / | / | / | /
CN1CCN(c2ncc3nc(-c4cccs4)c(=O)n(Cc4ccc(F)cc4)c3n2)CC1 | 13µM* | ? | / | -6.7% | -44.7% | ?
O=C(Nc1ccccc1)Nc1nc(-c2ccc(Cl)cc2)cs1 | ? | ? | 4.7% | -13.0% | 3.1% | -0.4%
CCCCCCCCCCC(C)(C)C(=O)Nc1c(OC)cc(OC)cc1OC | 10µM* | 10µM* | / | -2.9% | -0.4% | 0.0%
COc1cc(CCCN2CCNC[C@@H]2Cc2ccccc2)cc(OC)c1OC | -10.2% | 6.4% | 29.5% | / | / | -7.1%
Nc1c(C(=O)Nc2ccccc2)sc2ncc([N+](=O)[O-])cc12 | -4.5% | ? | ? | 19.4% | -12.3% | -11.7%
COC(=O)c1ccc2nc(-c3ccc(C)cc3)c(Cc3ccsc3)n2c1 | 18.4µM* | 20.6µM* | / | / | / | 39.8µM*
Cn1ccnc1/C(=N\NC(=O)c1ccccc1)c1cccc([N+](=O)[O-])c1 | 3.2% | ? | 7.3% | -12.0% | -86.3% | 51.3%
COc1ccc(-c2nc3sc(CCNC(=O)c4cc(OC)c(OC)c(OC)c4)c(C)n3n2)cc1 | 23.1µM* | 16.4µM* | / | / | / | -11.7%
O=C(COc1ccccc1)Nc1cc(S(=O)(=O)N2CCOCC2)ccc1N1CCCC1 | -18.7% | -7.0% | -1.0% | / | / | 8.6%
CC(=O)NCCn1c(SCc2ccc(C)cc2)nc2ccccc2c1=O | 23.1µM* | 20.6µM* | ? | -3.1% | 11.6% | 0.0%
Clc1ccc(-c2nnc(Sc3nc4ccccc4o3)c3ccccc23)cc1 | ? | 16.4µM* | ? | ? | 6.31µM* | 4.6%
CCCCN(CC(O)COc1cccc(C)c1)CC(O)COc1cccc(C)c1 (configuration not stated) | ? | 23.1µM* | -26.7% | ? | ? | ?
